Screening results as filed in PubChem BioAssay.
Hits are enriched below; roughly 4.1% of the tested compounds scored in any of these assays.
PolyA inh – yeast polyadenylation inhibition; S. cerevisiae SKY197-pL101 polyadenylation reporter, beta-gal luminescence; efflux-impaired pdr1/pdr3 knockout yeast; score 100 = 6 SD above DMSO; activity score, % at 12 µM; 300,000 compounds, 0.02% hits;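 active means lowest replicate activity score at least 50, where 100 means six control SD above control mean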;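 further: yeast exposed to compound for 9 h at 30 °C; higher score means more reporter readthrough which indicates perturbed polyadenylation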
IDE cell activ – boosts human insulin-degrading enzyme activity in HEK cells. P14735. FAbeta-B cleavage, fluorescence polarization; 0% vehicle, 100% cell-free pure enzyme wells. activation, % at 5.96 µM. 340,000 compounds, 0.073% hits. AID 493087;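 active means activation above the mean of all tested compounds plus 3 SD, set per screening campaign, cut at about 17% in these data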
PfM18AAP inh – PfM18AAP enzyme inhibition; recombinant PfM18AAP, H-Glu-NHMec fluorogenic cleavage; inhibition, % at 7.35 µM; 290,000 compounds, 1.2% hits; AID 1822;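 active means inhibition above the campaign mean inhibition over all tested compounds plus 3 SD, cut at about 28% in these data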;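 further: 0% = plate median of test compound wells and 100% = 2 mM ZnCl2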
IDE cell inh – inhibits human insulin-degrading enzyme in HEK cells. inhibition, % at 5.59 µM. P14735. AID 434962. 320,000 compounds, 0.41% hits. FAbetaB cleavage, fluorescence polarization;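 active means percent inhibition above the average of all tested compounds plus 3 SD, set per screening campaign, cut at about 16% in these data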;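 further: IDE supplied by intact live HEK cells; FP after avidin binding of uncleaved biotin substrate so inhibition keeps polarization high; 0% = DMSO wells and 100% = 60 µM reference IDE inhibitor Ii1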
CaV13 ICDI inh – Disruptors of the CACNA1D IQ motif to Ca2+-dependent inactivation inhibitor domain association, primary screening, Förster resonance energy transfer in intact living …; HEK cells, CFP/YFP FRET ICDI-IQ, plate reader, 10 min; percent FRET-ratio fall versus neutral wells; inhibition, % at 12.3 µM; 340,000 compounds, 0.098% hits; AID 743397;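 active means mean replicate inhibition of at least 30% and at least 1% of replicates passing that level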;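 further: 0% = median of the neutral control wells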
ALR H2O2 inh – blocks human ALR sulfhydryl oxidase activity | P55789 | purified ALR, DTT oxidation, H2O2 HRP-luminol luminescence | inhibition, % (concentration not given with the values) | 290,000 compounds, 3.8% hits | AID 485317;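 active means mean replicate inhibition above about 79%, with every replicate also reaching it, limit read from the data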
* marks the source's active call; other numbers are inactive results; . = no result shown.

SMILES	PolyA inh	IDE cell activ	PfM18AAP inh	IDE cell inh	CaV13 ICDI inh	ALR H2O2 inh
CN(C)c1ccc(/C=C2/NC(=O)NC2=O)cc1	-11.0	2.3	4.1	-2.7	-26.7	99.4*
Cc1ccc2nc(-c3ccncc3)c(NC3CCCC3)n2c1	-2.2	0.6	9.9	-3.4	-8.4	.
COc1ccccc1C(=O)NCC(c1ccco1)N1CCc2ccccc21 (stereo unspecified)	-15.6	0.0	.	2.3	-6.6	.
CN(C)S(=O)(=O)c1cccc(C(=O)Nc2cc(S(=O)(=O)N3CCOCC3)ccc2N2CCCC2)c1	.	-2.3	.	.	-6.1	.
CCOc1ccc(CCNC(=O)CCc2nc(-c3ccc(OC)cc3)no2)cc1OCC	7.6	-2.0	-6.8	2.3	0.2	0.3
Cc1ccc(S(=O)(=O)/N=C2/NC(=O)/C(=C\c3ccco3)S2)cc1	.	-1.3	4.0	4.7	-7.8	11.4
O=C(O)CC12C[C@H]3C[C@@H](C1)CC(n1ncc(N4CCN(c5ccccc5)CC4)c(Cl)c1=O)(C3)C2	2.1	2.8	-4.2	-2.9	-4.6	98.3*
Cc1nc(N/N=C/c2ccccn2)sc1C	.	.	14.5	-4.0	-2.9	96.9*
O=C(NNc1c2ccccc2nc2ccccc12)c1cccc(O)c1	0.5	6.5	7.6	-2.4	-4.0	98.8*
COc1ccc(-c2ccc(C(=O)Nc3ccc(Cl)cc3)c3occc23)c(C)c1	.	.	.	.	-5.1	.
CCCCNC(=S)Nc1ccc(SC(F)F)cc1	-0.7	0.0	-5.1	0.7	1.3	98.1*
CCOC(=O)C[n+]1c(C)csc1C	2.3	1.2	29.7*	5.1	-2.9	-19.4
COc1ccc2nc3c(c(-c4ccccc4)c2c1)CCC3	-6.7	-2.3	0.4	-3.7	-4.8	-15.5
O=C(c1ccc([N+](=O)[O-])cc1)N1CCN=C1SCc1ccccc1	-1.5	2.4	-13.5	-5.9	-2.2	.
C[C@H](NC(=O)c1nc[nH]c1C(=O)N[C@@H](Cc1ccccc1)C(=O)OC(C)(C)C)C(=O)OCc1ccccc1	-4.7	5.4	5.9	4.2	34.6*	.
O=C(COC(=O)c1ccccc1F)Nc1ccc(S(=O)(=O)N2CCOCC2)cc1	.	-1.1	.	4.9	-5.5	-4.1
CCOc1cc(/C=N/NC(=O)N/N=C/c2ccc(O)c(OCC)c2)ccc1O	-0.7	.	.	6.7	-4.6	98.8*
Cc1ccc(NNC(=O)c2ccno2)cc1C	-12.3	6.7	19.8	8.1	-14.1	98.4*
CC1(C)CC(=O)C=C(OC(=O)c2ccc(Cl)cc2)C1	-11.7	5.1	-1.1	-4.3	.	97.8*
CC(C)CNc1c(N)c(=O)oc2ccccc12	-12.7	1.8	19.5	-3.6	-6.2	99.0*
OCCN1CCN(C(=S)Nc2ccc(SC(F)F)cc2)CC1	-10.3	0.3	2.7	-7.3	-1.4	-5.0
CCCc1cc(=O)[nH]c(SCC(=O)Nc2sc3c(c2C#N)CCC(C)C3)n1 (stereo unspecified)	6.1	3.9	8.0	0.9	-2.7	89.3*
C[C@@H]1CN([C@H](C)CO)C(=O)c2cc(Br)cnc2O[C@H]1CN(C)C(=O)Cc1ccncc1	.	.	.	.	-6.3	.
C[C@]12CC[C@H]3C(=CCc4cc(O)ccc43)[C@@H]1CCC2=O	-5.6	-2.3	0.4	-0.6	-4.6	93.8*
O=C(Nc1ccccc1-c1nnn(CC(=O)N2CCCc3ccccc32)n1)c1ccc(Cl)cc1	-2.2	-2.2	-0.2	-0.1	-5.0	-1.7
SMILES	PolyA inh	IDE cell activ	PfM18AAP inh	IDE cell inh	CaV13 ICDI inh	ALR H2O2 inh
Cc1ccccc1-c1csc(C(C)(O)c2cccnc2)n1 (stereo unspecified)	.	.	.	.	-4.8	.
O=C(c1ccc(CS(=O)(=O)c2ccc(Br)cc2)o1)N1CCCC1	-12.9	1.7	-9.7	-0.6	2.0	95.8*
COCCCn1c(SCC(=O)n2c(C)c(C)c3ccccc32)nnc1-c1ccoc1C	11.3	-2.2	5.0	-2.5	-5.4	9.1
CCOc1cc(N2CCC(O)CC2)ccc1Nc1ncc2c(n1)N(C)c1ccccc1C(=O)N2C	.	.	.	.	-10.2	.
CC(=O)Nc1c(O)nc(SCC(=O)N2CCCCC2)[nH]c1=O	.	3.8	.	-2.5	-18.1	.
Cc1ccc(Nc2nc(CSc3n[nH]c(N)n3)cs2)cc1	-6.2	-7.2	28.9*	-1.6	-1.8	97.8*
COC(=O)Cc1nc(Nc2ccccc2)sc1C	-12.8	.	2.2	4.0	-2.2	99.3*
Cc1ccc(Nc2nc(CSc3nnnn3C)cs2)cc1	21.0	2.2	-2.7	3.4	-5.0	98.6*
CCC(CC)c1nnc(NC(=O)C23CC4CC(CC(NC(C)=O)(C4)C2)C3)s1	-7.8	1.8	-1.4	-2.2	.	-2.0
CC(NC(=O)COC(=O)CN1C(=O)NC2(CCCC2)C1=O)c1ccc(F)cc1 (stereo unspecified)	.	-2.6	.	.	-6.8	.
COc1ccccc1C(CNC(=O)c1ccc(NS(=O)(=O)c2ccc3c(c2)OCCO3)cc1)N(C)C (stereo unspecified)	-20.9	4.2	.	5.3	-1.0	-7.2
CCCn1c(SCC(=O)c2ccc3c(c2)NC(=O)CO3)nc2ccccc21	29.7	3.5	6.5	2.5	10.4	98.8*
CCCOc1ncnc2c1[nH]c1ccc(C)cc12	-6.2	.	-2.9	37.1*	.	4.2
COc1ccccc1OCCC(=O)Nc1nc(C)cs1	-12.9	2.0	-20.5	-1.2	-2.4	-1.4
COCCn1c(C)cc(C(=O)CSc2ccc(NC(C)=O)cc2)c1C	-0.5	5.0	11.4	3.2	-4.5	98.3*
CC1=Nc2ccccc2/C1=C/c1sc(=S)n(-c2cccc(C(=O)O)c2)c1O	-6.2	-128.4	11.4	.	-63.1	.
CN(C)c1nc(Oc2ccc(OCCOc3ccccc3)nn2)nc(N(C)C)n1	.	-0.1	-13.2	7.4	1.7	-3.6
CCOc1ccc(S(=O)(=O)NCc2ccc3c(c2)OCO3)cc1	-4.1	5.9	12.9	0.8	-5.1	1.5
O=C(CCNc1ccc(F)cc1)c1cccc([N+](=O)[O-])c1	-22.8	-4.0	-2.8	-1.9	-6.8	16.8
COC(=O)c1sc(NC(=O)c2cc(-c3ccccc3)nc3ccccc23)c(C#N)c1C	-10.6	3.4	45.4*	-4.5	-2.0	-1.7
CC1=NN(c2ccccc2)C(=O)C1C=Nc1ccccc1O (stereo unspecified)	1.6	0.7	4.4	-2.9	-5.0	5.6
O=C(NCCOC(=O)c1c(F)cccc1Cl)c1c(F)cccc1Cl	-2.2	3.8	0.9	.	-4.1	-6.9
CCC(C)NC(=O)c1cnn2c1NC(c1ccc3c(c1)OCO3)CC2C(F)(F)F (stereo unspecified)	.	3.1	-1.8	-1.0	-6.3	10.4
